The panel holds about 83,000 compounds, 20% with a hit somewhere; the sample as a whole holds those more often.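 Growth was measured after 48 h exposure to one concentration of compound in 96-well plates. Values under 10 count as active.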 The source made the active and inactive calls.
system: MDA-MB-468 breast; test: NCI-60 one-dose screen, 48 h (100 = growth as untreated, 0 = no growth, -100 = all killed); settings: 10 µM unless noted

Structure (SMILES)	growth
C=CC(=O)N1CC=C(c2cc3c(N[C@H](C)c4ccccc4)ncnc3[nH]2)CC1	33.3% (inactive)
COC(=O)CCC(=O)C(=O)OC	52.9% [10 mM] (inactive)
O=C1/C(=C/c2ccc(Br)cc2)COc2ccc(O)c(O)c21	-51.8% (active)
COc1ccc(-c2n[nH]nc2-c2cc(OC)c(OC)c(OC)c2)cc1	-0.494% (active)
CC[C@]1(O)CC2CN(CCc3c([nH]c4ccccc34)[C@@](C(=O)OC)(c3cc4c(cc3OC)N(C=O)[C@H]3[C@@](O)(C(=O)OC)[C@H](OC(C)=O)[C@]5(CC)C=CCN6CC[C@]43[C@@H]65)C2)C1 (stereo partly drawn)	10.4% (inactive)
Cc1nc2ccccc2n1C(=O)C[C@@H]1NC(=S)NC1=O	95.7% (inactive)
CCCC(=O)c1cc(C)ccc1OC	113% (inactive)
c1ccc2c(c1)CCCc1nnc3nc4ccccc4n3c1-2	29.9% (inactive)
Oc1[nH]c2ccc(Cl)cc2c1/C=c1/ccc2c(c1)N=C(c1ccc(C(F)(F)F)cc1)N=2	52.5% (inactive)
O=C1[C@H]2Cc3c([nH]c4ccccc34)[C@@H](c3c(Cl)cccc3Cl)N2C(=O)CN1C1CCN(CC2CCCCC2)CC1	80.5% (inactive)
C=C(C)[C@@H]1CC[C@]2(C(=O)NCC#CCN3CCN(C)CC3)CC[C@]3(C)[C@H](CC[C@@H]4[C@@](C)(CCC#N)[C@H](C(=C)C)CC[C@]43C)[C@@H]12	18.7% (inactive)
O=c1oc2ccc(I)cc2c(=O)n1-c1ccc(I)cc1F	-2.07% (active)
COc1cc(-c2cc(/C=C/C(=O)c3ccc(N)cc3)[nH]n2)cc(OC)c1OC	-47.7% (active)

Source: PubChem BioAssay (NCI)
